This is an account of results in PubChem BioAssay AID1745848 (National Center for Advancing Translational Sciences (NCATS), 2022).

In all, about 2,100 compounds went through this assay and about 940 (45%) were called active. Another 48% or so got no clear call; they are omitted. The call rests on the fitted dose curve; in most records, active means well fitted inhibition curve with a large enough effect; inconclusive means small, poorly fitted or top-dose-only effect; inactive means no such curve, though single readings can be large or run the other way. The set was probably picked from earlier hits. The list shows a part of the results.
Potency means the concentration at half of the fitted maximal effect.

This test is described as follows: Confirmatory qHTS for Inhibitors of ATXN expression. Further: nearly all actives have a fitted effect of over 65% in size.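 On activity change, negative = inhibition: 0% = DMSO vehicle wells and -100% = medium-only wells without cells.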 The note with it: ATXN2-luciferase reporter cells, luminescence, 24 h; series mostly up to 57.5 µM. From the text: PI: Daniel Scoles Ph.D. University of Utah School of Medicine, Salt Lake City, Utah MLPCN Grant: NS073009 Spinocerebellar ataxia type 2 (SCA2) is a multisystem neurodegenerative disease caused by a dominantly acting mutation leading to expansion of a polyQ domain in the ataxin-2 protein (ATXN2). SCA2 patients develop progressive ataxia and later lose function in other neuronal systems. Prominent parkinsonian signs develop in some patients. Like many neurodegenerative disorders, no symptomatic or disease-modifying treatments are known. The primary objective of the proposed research is to identify compounds inhibiting ATXN2 expression and to test them for efficacy in SCA2 mouse models. We have developed a cell-based assay paired with an in vivo mouse model using identical luciferase expression constructs. This approach takes advantage of an ATXN2-luciferase transgene, with the luciferase gene flanked by the upstream and downstream portions of the ATXN2 gene. Here we describe a 5-7 dose quantitative high thoroughput screen (qHTS) for compounds lowering ATXN2 expression. We screened the NIH Molecular Libraries Small Molecule Repository (MLSMR) and NCGC's mechanistically annotated (MIPE) and drug repurposing (NPC) collections of compounds for lowering expression of an ATXN2-luciferase reporter in HEK-293 cells. The assay is a multiplexed cell viability assay to ensure target reduction in the absence of cytotoxicity. Secondary qHTS assays included a CMV-luciferase reporter expressed in HEK-293 cells as well as a biochemical assay using recombinant luciferase to detect inhibitors of the reporter enzyme. Compounds that inhibit ATXN2 expression but is not cytotoxic were selected for confirmatory and secondary screens.
PROTOCOL TABLE (as described by Inglese J, Shamu CE and Guy RK. 2007) SEQUENCE No. (e.g., 1, 2, 3, etc.); PARAMETER (e.g., Cells, Incubation, Reagent, etc.); VALUE; DESCRIPTION. 1; Cells; 4 uL; white, solid bottom, 1536-well Greiner assay plate. 2; Incubation; 2 hr; 37 degree C in 5% humidified CO2. 3; Compounds; 23 nL; Kalypsis pintool (Wako USA) equipped with a 1536-well pin head. 4; Incubation; 24 hr; 37 degree C in 5% humidified CO2. 5; Reagent; 1 uL; Gly-Phe-7-Amino-4-trifluoromethylcoumarin. 6; Incubation; 30 min; 37 degree C in 5% humidified CO2. 7; Detection; Fluorescence; ViewLux plate reader (PerkinElmer). 8; Reagent; 3 uL; SteadyGlo luciferase solution (Promega). 9; Incubation; 5 min; room temperature. 10; Detection; Luminescence; ViewLux plate reader (PerkinElmer). NOTES (numbers refer to Sequence numbers above) 1. […] expressing ATXN2-luciferase reporter were suspended in phenol-red free DMEM and dispensed in assay plates using a Multidrop Combi dispenser (Thermo Fisher Scientific). Wells containing medium only were plated on each plate, and values were used to normalize (100% inhibition) in the luciferase and CellTiter-Fluor assays. 2. Assay plates were incubated. Evaporation was prevented by covering assay plates with metal lids containing holes to allow gas diffusion. 3. Compounds were added in a dose response manner with the final concentrations of 57, 11.4, 2.28, 0.46, 0.091, 0.018, 0.0037 uM. Vehicle-only plates, with DMSO being pin-transferred to columns 5-48, were inserted uniformly at the beginning and the end of each library to monitor and record any shifts in assay performance. 5. 125 uM Gly-Phe-7-Amino-4-trifluoromethylcoumarin (MP Biomedicals) working concentration was used at a final concentration of 25 uM. 7. To assess cell viability; the assay plates were read using the ViewLux high-throughput CCD imager (PerkinElmer), wherein single end-point fluorescence measurement was acquired (excitation 405/10; emission 540/25 nm). 8. Detection reagent SteadyGlo Luciferase (Promega) was added to the assay plate. 10. Luminescence is then measured on the ViewLux imager equipped with a clear emission filter using a 2 sec exposure. […]
(In general: qHTS replaces the single test concentration by a dilution series.)
Regarding `C[C@]12CC[C@H](O)C[C@H]1CC[C@@H]1[C@@H]2CC[C@]2(C)[C@@H](C3=CC(=O)OC3)CC[C@]12O`, the Potency was 282 nM (active).
The same measure, in the same setting: to `C[C@@H]1C[C@@H]([C@H](O)CC2CC(=O)NC(=O)C2)C(=O)[C@@H](C)C1` belongs 1260 nM (active); to `C[C@H]1C[C@@H](C)C(=O)[C@@H]([C@H](O)CC2CC(=O)NC(=O)C2)C1`, 178 nM (active).
For the molecule `CC(=O)O[C@H]1[C@H]2O[C@]23[C@@H]2CC[C@]4(O)C[C@@H](O)CC[C@]4(C)C2CC[C@]3(C)[C@H]1c1ccc(=O)oc1` (stereo partly drawn), the Potency is 39.8 nM (active).
On the same count and under the same terms, the figure for `O=C(Nc1ccc(OC(=O)N2CCCCC2)cc1)N1CCOCC1` is 4470 nM (active).
The same measure, in the same setting: the entry for `c1ccc2sc(N3CCNCC3)nc2c1` is “inactive”; for `COc1cc2c(cc1OC)-c1c3c(cc4c1[C@@H](C2)N(C)CC4)OCO3` it is 1120 nM (active).
For the molecule `C[C@H]1CCC[C@H](O)CCCCCc2cc(O)cc(O)c2C(=O)O1`, the Potency was 3160 nM (active).
Take `CCCCN=C[C@]12CCC(O)CC1(O)CCC1[C@@H]2CC[C@]2(C)[C@H](C3C=CC(=O)O3)CCC12O` (stereo partly drawn): the Potency was 631 nM (active).
Same read-out and setting: the figure for `C[C@H]1CCC[C@@H](O)CCC/C=C/c2cc(O)cc(O)c2C(=O)O1` is 1410 nM (active); for `COc1ccc(O)c2c(=O)c3c(OC)cc4c(c3oc12)C1C=COC1O4` (stereo not drawn) it is 2000 nM (active); for `C1=NCCc2c1[nH]c1ccccc21` it is 3160 nM (active).
As for `COC(=O)C(O)(c1ccc(NC(=S)NC(=O)c2ccc(Cl)cc2Cl)c(C)c1)C(F)(F)F` (stereo not drawn), the activity change, negative = inhibition is -8.26% [at 11.5 µM] (inactive).
Take `CNC(=O)Nc1ccc(C(=O)N/N=C\C23CC[C@@H](O)CC2(O)CC[C@@H]2[C@@H]3CCC3(C)C(C4=CC(=O)OC4)CCC23O)cc1` (stereo partly drawn): the Potency was 25100 nM (active).
Regarding `COc1cc2nc(CN3CC=C(c4ccccc4)CC3)[nH]c(=O)c2cc1OC`, the Potency is 282 nM (active).
On the same count and under the same terms, to `C[C@]12CCC3C(CCC4=CC(O)CC[C@@]43/C=N/O)C1(O)CCC2C1=CC(=O)OC1` (stereo partly drawn) belongs 355 nM (active); to `O=C(CSC1c2ccccc2-c2ccccc21)N/N=C/c1ccccc1O`, 3160 nM (active).
`CC12CCC3C(CCC4(O)CC(O)CCC34C=NO)C1(O)CCC2C1=COC(=O)C1` (stereo not drawn): the Potency is 282 nM (active).
`CC12CCC(O)CC1CCC1C2CCC2(C)C(C3=CC(=O)OC3)CCC12O` (stereo not drawn): the Potency was 398 nM (active).
In the case of `COc1ccc(CCNCc2ccc(F)cc2)cc1OC`, the activity change, negative = inhibition is -6.67% [at 11.5 µM] (inactive).
With `CC(=O)OC1(C)CC(C)C(=O)C(C(O)CC2CC(=O)NC(=O)C2)C1` (stereo not drawn), the Potency was 10 nM (active).
In the case of `O=C1NC(=O)N(CCc2ccc(F)cc2)C(=O)/C1=C/C=C/c1ccccc1`, the Potency was 7940 nM (active).
For the molecule `CN1C(=O)NC(=O)/C(=C\C=C\c2ccccc2[N+](=O)[O-])C1=O`, the Potency was 11200 nM (active).
